Test results from ChEMBL document CHEMBL3988442, “University of Dundee, Small-Polar-MMV Screening Library” (2021).
For some assays here: Measured potencies and affinities stand elsewhere.

Key:
Set-up in all cases: scale not given: direction of the effect not stated beside the values
[1] = biological target: Protein translocase subunit SecA (Escherichia coli (strain K12)) (UniProt P10408); assay: Assay to Identify E. coli SecA ATPase Inhibitors; format: functional; details: 30 µM
[2] = biological target: T1, Ubiquitin-activating enzyme e1, putative (Leishmania donovani (strain BPK282A1)) (UniProt E9BSI1); assay: Leishmania donovani Ubiquitin Activating Enzyme (LdE1); format: functional; details: 30 µM
T1 sequence (whole entry): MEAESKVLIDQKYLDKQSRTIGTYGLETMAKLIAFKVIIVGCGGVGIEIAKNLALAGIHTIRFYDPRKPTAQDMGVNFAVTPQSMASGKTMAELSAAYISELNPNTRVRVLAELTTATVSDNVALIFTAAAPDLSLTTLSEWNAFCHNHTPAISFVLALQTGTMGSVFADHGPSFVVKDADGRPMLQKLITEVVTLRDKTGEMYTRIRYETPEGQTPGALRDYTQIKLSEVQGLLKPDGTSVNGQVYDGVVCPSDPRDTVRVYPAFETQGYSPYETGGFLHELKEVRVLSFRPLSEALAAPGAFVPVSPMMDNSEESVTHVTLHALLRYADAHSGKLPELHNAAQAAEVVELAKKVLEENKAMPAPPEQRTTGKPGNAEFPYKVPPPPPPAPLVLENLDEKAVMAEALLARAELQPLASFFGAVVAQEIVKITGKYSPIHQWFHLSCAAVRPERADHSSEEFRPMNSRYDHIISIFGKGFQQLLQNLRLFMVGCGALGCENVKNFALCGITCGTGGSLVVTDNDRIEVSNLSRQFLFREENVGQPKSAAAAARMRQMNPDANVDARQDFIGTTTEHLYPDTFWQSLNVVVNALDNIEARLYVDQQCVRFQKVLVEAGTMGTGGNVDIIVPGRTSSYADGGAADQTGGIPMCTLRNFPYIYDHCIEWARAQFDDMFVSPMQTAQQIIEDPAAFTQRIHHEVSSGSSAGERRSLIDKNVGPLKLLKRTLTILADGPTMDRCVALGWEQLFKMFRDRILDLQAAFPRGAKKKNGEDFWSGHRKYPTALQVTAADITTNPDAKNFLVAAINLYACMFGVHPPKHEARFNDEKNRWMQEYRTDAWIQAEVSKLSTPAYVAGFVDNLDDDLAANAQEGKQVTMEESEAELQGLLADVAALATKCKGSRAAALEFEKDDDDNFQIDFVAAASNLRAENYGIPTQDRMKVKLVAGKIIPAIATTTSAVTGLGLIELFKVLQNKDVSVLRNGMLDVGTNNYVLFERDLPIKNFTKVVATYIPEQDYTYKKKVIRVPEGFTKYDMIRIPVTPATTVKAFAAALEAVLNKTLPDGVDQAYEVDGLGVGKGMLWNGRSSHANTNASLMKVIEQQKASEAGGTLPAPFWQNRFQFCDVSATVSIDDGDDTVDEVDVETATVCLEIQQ

[3] = biological target: T2, Aspartate--tRNA(Asp/Asn) ligase (Mycobacterium tuberculosis (strain ATCC 25618 / H37Rv)) (UniProt P9WFW3); assay: Assay for Asp RNA synthetase-1 from Mycobacterium tuberculosis; format: functional; details: 30 µM; further: in the data most compounds retested in dose-response had high values
T2 sequence (whole entry): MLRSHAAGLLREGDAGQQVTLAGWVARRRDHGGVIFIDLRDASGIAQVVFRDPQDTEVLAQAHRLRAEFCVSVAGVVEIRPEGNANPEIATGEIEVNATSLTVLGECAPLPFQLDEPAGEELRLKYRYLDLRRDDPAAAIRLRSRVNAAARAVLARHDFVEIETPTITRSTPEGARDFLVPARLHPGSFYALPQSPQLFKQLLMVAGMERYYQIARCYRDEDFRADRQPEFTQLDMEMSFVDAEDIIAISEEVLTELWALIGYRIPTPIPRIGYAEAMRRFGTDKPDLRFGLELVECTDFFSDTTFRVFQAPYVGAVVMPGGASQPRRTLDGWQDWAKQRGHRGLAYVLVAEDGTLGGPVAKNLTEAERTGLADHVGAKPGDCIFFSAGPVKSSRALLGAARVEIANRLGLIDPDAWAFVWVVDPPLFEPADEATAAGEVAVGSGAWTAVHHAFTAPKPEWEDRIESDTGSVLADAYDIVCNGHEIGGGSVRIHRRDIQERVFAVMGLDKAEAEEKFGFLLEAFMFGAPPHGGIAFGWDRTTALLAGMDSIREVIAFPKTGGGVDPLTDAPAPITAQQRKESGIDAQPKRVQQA

[4] = biological target: AMP-activated protein kinase, AMPK (Homo sapiens) (UniProt P54646+O43741+P54619+Q9UGJ0+Q9Y478+Q13131+Q9UGI9); assay: AMP-dependent Kinase enzyme assay. An in vitro enzyme assay that detects ADP turnover that is directly proportional to AMPK activity. This uses naive AMPK that is activated during the assay with MK-8722; format: functional; details: 30 µM
[5] = biological target: Sialic acid-binding Ig-like lectin 9 (Homo sapiens) (UniProt Q9Y336); assay: Hs-Siglec9 ALPHAscreen SOP 20170721; details: 10 µM
Trypanosoma cruzi = assay: Trypanosoma cruzi phosphomannomutase and mannose-1-phosphate guanylyltransferase assay; format: functional; details: 10 µM
[6] = biological target: T3, Arginase-2, mitochondrial (Homo sapiens) (UniProt P78540); assay: in vitro enzyme assay to detect the production of urea directly proportional to the activity of Arginase II; format: functional; details: 33.3 µM; further: in the data most compounds retested in dose-response had high values
T3 sequence (whole entry): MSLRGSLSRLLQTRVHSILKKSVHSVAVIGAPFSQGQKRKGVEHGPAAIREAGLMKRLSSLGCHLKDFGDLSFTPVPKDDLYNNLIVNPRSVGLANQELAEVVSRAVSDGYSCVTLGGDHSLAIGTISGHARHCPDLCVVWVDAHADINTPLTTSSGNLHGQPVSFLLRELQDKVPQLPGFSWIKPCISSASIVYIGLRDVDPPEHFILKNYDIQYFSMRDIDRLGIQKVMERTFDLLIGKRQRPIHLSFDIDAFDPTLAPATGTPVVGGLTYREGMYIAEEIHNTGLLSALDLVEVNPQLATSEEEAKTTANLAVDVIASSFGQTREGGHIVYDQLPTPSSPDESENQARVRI

[7] = biological target: T4, Proteasome subunit beta (Trypanosoma cruzi) (UniProt O96673); assay: Trypanosoma cruzi proteasome chymotrypsin-like activity (TcProtChymo) assay.; further: in the data most compounds retested in dose-response had high values; format: functional; details: 9.37 µM
T4 sequence (whole entry): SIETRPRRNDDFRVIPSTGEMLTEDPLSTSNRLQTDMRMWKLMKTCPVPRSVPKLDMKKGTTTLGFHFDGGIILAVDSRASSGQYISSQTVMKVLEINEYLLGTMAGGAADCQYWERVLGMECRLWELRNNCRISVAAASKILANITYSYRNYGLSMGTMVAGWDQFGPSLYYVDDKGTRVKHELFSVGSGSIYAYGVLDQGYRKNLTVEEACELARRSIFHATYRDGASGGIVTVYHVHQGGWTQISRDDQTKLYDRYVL

Homo sapiens = species on record: Homo sapiens; assay: To identify inhibition of the IFN signalling (Jak-Stat) pathway via expression of an eGFP reporter gene under the control of an IFN-stimulated response element (ISRE) containing MxA promoter.; format: functional; details: 30 µM
[8] = biological target: Shiga toxin 2 (Escherichia coli O157:H7) (UniProt P09385+P09386); assay: E. coli 0.157:H7 Shiga Toxin SOP - stx2 screening assay; format: functional; details: 30 µM
[9] = biological target: T5, Tyrosyl-tRNA synthetase, putative (Trypanosoma cruzi (strain CL Brener)) (UniProt Q4DSP6); assay: Trypanosoma cruzi tyrosyl tRNA synthetase (TcYRS) _High Tyrosine SOP; format: functional; details: 30 µM; further: in the data most compounds retested in dose-response had high values
T5 sequence (whole entry): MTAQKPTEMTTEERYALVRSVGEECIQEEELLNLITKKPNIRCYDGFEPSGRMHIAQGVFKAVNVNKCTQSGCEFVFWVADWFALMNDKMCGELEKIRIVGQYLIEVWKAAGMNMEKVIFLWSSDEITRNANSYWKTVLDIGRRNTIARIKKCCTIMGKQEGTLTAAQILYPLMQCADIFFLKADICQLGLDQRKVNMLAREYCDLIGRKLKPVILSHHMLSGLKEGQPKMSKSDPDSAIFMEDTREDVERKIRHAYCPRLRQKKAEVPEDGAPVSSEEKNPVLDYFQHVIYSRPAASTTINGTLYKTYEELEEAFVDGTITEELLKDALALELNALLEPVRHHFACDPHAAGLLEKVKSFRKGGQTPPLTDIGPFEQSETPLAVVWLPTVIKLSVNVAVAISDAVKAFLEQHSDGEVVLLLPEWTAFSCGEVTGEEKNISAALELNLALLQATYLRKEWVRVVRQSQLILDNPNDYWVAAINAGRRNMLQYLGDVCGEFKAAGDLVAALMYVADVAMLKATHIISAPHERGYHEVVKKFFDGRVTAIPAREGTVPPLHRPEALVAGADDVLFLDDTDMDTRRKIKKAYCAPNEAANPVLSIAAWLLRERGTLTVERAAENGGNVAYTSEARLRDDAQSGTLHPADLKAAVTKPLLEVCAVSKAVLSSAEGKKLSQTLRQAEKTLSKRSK

[10] = biological target: T5, Tyrosyl-tRNA synthetase, putative (Trypanosoma cruzi (strain CL Brener)); assay: Trypanosoma cruzi tyrosyl tRNA synthetase (TcYRS) SOP; format: functional; details: 30 µM
[11] = biological target: Chromo domain-containing protein 1 (Saccharomyces cerevisiae (strain ATCC 204508 / S288c) (Baker's yeast)) (UniProt P32657); assay: ScCHD-1 Enzyme Inhibition Assay; format: functional; details: 30 µM; further: in the data most compounds retested in dose-response had high values
Sequence of Chromo domain-containing protein 1 (Saccharomyces cerevisiae (strain ATCC 204508 / S288c) (Baker's yeast)) (P32657 whole entry, the tested form may be a part): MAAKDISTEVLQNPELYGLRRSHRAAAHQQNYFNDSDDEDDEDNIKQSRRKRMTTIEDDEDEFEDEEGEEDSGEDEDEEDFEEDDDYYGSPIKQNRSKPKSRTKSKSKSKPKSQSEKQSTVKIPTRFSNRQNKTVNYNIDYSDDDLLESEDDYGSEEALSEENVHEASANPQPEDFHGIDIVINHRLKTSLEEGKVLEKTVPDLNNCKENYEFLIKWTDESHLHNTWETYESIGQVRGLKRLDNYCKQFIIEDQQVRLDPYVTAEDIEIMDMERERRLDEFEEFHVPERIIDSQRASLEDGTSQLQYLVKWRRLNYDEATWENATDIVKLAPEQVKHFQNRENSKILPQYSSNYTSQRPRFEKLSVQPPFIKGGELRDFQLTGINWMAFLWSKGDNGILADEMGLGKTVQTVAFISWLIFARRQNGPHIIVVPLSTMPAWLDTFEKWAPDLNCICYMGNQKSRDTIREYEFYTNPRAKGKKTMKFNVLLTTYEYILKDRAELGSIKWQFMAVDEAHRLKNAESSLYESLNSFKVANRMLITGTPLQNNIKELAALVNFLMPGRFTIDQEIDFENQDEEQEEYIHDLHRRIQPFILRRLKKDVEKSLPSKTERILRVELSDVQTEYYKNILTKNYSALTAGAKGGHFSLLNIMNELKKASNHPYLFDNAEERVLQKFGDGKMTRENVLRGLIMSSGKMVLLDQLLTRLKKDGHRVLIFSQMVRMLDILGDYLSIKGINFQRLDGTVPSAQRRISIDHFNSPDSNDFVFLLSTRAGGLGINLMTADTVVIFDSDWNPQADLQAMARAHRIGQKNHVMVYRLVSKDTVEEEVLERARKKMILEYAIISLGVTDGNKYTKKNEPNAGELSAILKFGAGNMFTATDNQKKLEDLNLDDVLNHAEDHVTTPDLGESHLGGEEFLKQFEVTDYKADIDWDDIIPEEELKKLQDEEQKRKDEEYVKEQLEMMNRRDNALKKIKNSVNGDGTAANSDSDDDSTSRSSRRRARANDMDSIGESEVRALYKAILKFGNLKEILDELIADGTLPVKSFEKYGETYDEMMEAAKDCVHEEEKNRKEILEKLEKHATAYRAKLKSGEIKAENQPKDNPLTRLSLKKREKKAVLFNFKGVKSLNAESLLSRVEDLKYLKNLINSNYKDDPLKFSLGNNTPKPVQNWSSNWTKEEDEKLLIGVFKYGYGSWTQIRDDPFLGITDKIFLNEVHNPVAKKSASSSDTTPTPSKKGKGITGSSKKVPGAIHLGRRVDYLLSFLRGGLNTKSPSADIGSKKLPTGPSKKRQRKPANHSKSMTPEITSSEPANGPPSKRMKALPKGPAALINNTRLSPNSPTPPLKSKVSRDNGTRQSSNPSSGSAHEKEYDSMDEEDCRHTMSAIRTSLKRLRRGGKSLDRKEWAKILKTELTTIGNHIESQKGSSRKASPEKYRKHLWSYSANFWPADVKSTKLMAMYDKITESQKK

Sequence of Protein translocase subunit SecA (Escherichia coli (strain K12)) (P10408 whole entry): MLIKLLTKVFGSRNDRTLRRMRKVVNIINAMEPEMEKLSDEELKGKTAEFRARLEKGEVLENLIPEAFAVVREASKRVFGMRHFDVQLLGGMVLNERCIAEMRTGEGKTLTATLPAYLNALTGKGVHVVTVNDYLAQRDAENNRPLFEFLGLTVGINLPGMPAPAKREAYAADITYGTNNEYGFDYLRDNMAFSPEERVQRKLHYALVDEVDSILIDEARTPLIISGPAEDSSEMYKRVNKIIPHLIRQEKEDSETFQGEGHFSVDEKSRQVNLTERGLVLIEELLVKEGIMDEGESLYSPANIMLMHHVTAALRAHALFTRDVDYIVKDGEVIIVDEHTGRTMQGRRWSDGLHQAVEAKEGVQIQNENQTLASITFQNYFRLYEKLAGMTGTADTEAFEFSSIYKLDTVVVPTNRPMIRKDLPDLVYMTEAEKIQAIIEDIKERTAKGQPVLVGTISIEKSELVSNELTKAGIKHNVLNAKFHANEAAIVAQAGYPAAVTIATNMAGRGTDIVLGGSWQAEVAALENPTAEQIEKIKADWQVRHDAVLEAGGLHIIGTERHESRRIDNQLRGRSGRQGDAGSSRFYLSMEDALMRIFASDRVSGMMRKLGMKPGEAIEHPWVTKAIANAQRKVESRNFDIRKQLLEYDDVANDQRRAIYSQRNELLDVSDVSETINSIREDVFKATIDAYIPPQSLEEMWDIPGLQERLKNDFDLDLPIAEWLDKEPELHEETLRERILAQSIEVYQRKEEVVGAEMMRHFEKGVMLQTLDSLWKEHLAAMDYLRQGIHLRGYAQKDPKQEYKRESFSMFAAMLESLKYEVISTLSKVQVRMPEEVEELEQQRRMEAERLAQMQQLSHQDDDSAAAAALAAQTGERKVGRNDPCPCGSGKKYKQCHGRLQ
Sequence of Sialic acid-binding Ig-like lectin 9 (Homo sapiens) (Q9Y336 whole entry): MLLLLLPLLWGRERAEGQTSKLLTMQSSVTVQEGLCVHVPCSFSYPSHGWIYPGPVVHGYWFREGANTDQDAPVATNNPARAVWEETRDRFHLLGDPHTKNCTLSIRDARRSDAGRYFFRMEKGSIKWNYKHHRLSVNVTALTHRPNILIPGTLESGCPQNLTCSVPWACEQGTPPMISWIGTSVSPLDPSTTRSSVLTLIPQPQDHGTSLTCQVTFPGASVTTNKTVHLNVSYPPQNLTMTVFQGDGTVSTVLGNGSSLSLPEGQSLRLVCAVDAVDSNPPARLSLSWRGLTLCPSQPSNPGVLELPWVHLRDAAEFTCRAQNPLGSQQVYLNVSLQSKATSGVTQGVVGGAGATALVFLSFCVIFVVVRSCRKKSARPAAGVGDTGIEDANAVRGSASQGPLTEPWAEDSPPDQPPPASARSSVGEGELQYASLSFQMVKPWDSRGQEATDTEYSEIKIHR

Row | SMILES | Percent Effect [1] [%] | Percent Effect [2] [%] | Percent Effect [3] [%] | Percent Effect [4] [%] | Percent Effect [5] [%] | Percent Effect (Trypanosoma cruzi) [%] | Percent Effect [6] [%] | Percent Effect [7] [%] | Percent Effect (Homo sapiens) [%] | Percent Effect [8] [%] | Percent Effect [9] [%] | Percent Effect [10] [%] | Percent Effect [11] [%]
1 | COC[C@@H]1CCC[C@]12CN(Cc1cccc(C)n1)CCO2 | 2.73 | 4 | 3.92 | 0.13 | -3.4 | -8.45 | 0.528 | 15.3 | 9.81 | -43.1 | 2.12 | 2.56 | -8.43
2 | CC(c1ccc(F)cc1)N1CCN(Cc2ccc(C#N)cc2)CC1 (stereo unspecified) | -5.23 | 13.5 | -0.88 | -5.75 | 2.94 | -4.81 | -0.401 | 7.57 | 18.8 | 24.7 | 4.43 | 13.6 | -5.01
